About 140 (11%) of roughly 1,300 compounds were called active. How the calls were made is not given here. Only a sample is shown. Measured potencies and affinities stand elsewhere.
Target: Prostaglandin E2 receptor EP2 subtype (Homo sapiens) (UniProt P43116)
Assay: compounds shifting PGE2 potency at EP2 – cell-based, human EP2, PGE2 EC50 shift, dose response (AID 1421)
Details: EP2-expressing cells, PGE2 EC50 shift by compound; at 20 µM

Prostaglandin E2 receptor EP2 subtype (Homo sapiens), sequence (P43116 whole entry, looked up): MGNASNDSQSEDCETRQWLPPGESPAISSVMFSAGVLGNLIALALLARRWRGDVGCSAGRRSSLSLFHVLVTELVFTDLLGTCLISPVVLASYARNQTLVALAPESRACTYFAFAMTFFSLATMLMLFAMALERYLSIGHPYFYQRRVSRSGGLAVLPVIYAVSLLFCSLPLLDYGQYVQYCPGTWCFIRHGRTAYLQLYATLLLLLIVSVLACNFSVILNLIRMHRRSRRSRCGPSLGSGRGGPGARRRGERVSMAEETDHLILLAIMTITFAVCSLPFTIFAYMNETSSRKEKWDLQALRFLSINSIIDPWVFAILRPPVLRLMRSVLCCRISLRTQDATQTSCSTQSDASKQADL

PGE2 EC50 with compound, inactive:
Cn1c(=O)c2c(nc(CN3CCN(c4ccccc4)CC3)n2Cc2c(F)cccc2Cl)n(C)c1=O 0.37 nM
CCn1c(=NC(=O)c2ccc(S(=O)(=O)N3CCOCC3)cc2)sc2cccc(OC)c21 1.76 nM
Cn1c(=O)c2c(nc(SCC(=O)N3CCc4ccccc4C3)n2C)n(C)c1=O 0.76 nM
COc1cc2ccccc2cc1C(=O)NC(=S)Nc1cc(C(=O)O)ccc1C 58.1 nM
COc1cccc(N=c2oc3c(C)ncc(CO)c3cc2C(=O)Nc2ccccc2OC)c1 0.96 nM
Cc1cc2cc3c(cc2nc1SCC(=O)OC(C)C)OCO3 0.21 nM
Cc1cc(SCC(=O)c2ccccc2)nc2ccccc12 1.19 nM
C=CCSc1nc(N(CC)CC)c2sccc2n1 0.61 nM
Cc1cccc(Cn2c(=O)n(Cc3ccco3)c(=O)c3ccccc32)c1 0.31 nM
O=c1c2ccccc2n(Cc2ccc(Cl)cc2)c(=O)n1Cc1ccco1 0.38 nM
CCOC(=O)c1sc2nccc(N(C)C)c2c1N=CNOCc1ccccc1 0.21 nM
c1ccn(-c2ncnc3sc4c(c23)CCCC4)c1 0.38 nM
CSc1nnc2c3ccccc3c3ccccc3c2n1 0.24 nM
Fc1ccccc1Nc1nc2c(s1)CCc1ccccc1-2 0.26 nM
C=C[C@@](C)(O)CCC1C(=C)C[C@H](O)C2C(C)(C)CCCC12C (stereo partly specified) 0.59 nM
CCOC(=O)CSc1nc(Cc2ccccc2)nc2ccccc12 0.35 nM
COC(=O)CSc1nc(Cc2ccccc2)nc2ccccc12 0.17 nM
CCN(Cc1cc(Cl)cc(C)c1O)Cc1c(O)ccc2ccccc12 0.73 nM
Cc1ccc(-c2cccc(C(=O)NCc3ccccc3)n2)c2ccccc12 0.42 nM
COC(=O)c1c(C)nc2ccccc2c1-c1ccccc1 0.22 nM
CCCn1c(C)nc2c(c1=O)c1nc3ccccc3nc1n2CCC1=CCCCC1 0.36 nM
O=C(Nc1cccc(Cl)c1N1CCCCC1)c1ccc2c(c1)OCCO2 0.26 nM
CCCCOc1ccccc1NC(=O)c1scc2c1OCCO2 0.31 nM
CCOC(=O)c1c(NC(=O)CSc2nnnn2CC)sc(C)c1C 0.73 nM
O=C(Nc1ccccc1)c1nn(-c2cccc(C(F)(F)F)c2)ccc1=O 0.1 nM
O=C(Cc1ccccc1)Nc1ccccc1N1CCN(c2ccccc2)CC1 0.28 nM
O=C(COc1ccccc1)Nc1ccccc1N1CCN(c2ccccc2)CC1 0.2 nM
CN(C)c1ncc(S(=O)(=O)c2ccccc2)c(-c2ccccc2Cl)n1 0.23 nM
O=C(CSc1nc2ccccc2o1)Nc1ccccc1N1CCCCCC1 0.53 nM
O=C(c1ccccc1O)N1N=C(c2ccccc2)CC1(O)C(F)(F)F (stereo unspecified) 0.51 nM
N#Cc1sc2nc(N3CCCCC3)c3c(c2c1N)CCCC3 0.26 nM
NC(=O)c1sc2nc(N3CCCCC3)c3c(c2c1N)CCCC3 0.08 nM
Cc1ccc(S(=O)(=O)n2c3ccc(Cl)cc3c3nc(C)sc32)cc1 0.13 nM
Cc1cccc(C)c1OCc1nnc(SCC(=O)Nc2nccs2)n1-c1ccccc1 0.57 nM
CC(=O)c1ccc2c(c1)c1ccccc1n2CC(C)C 0.19 nM
Cc1cc([N+](=O)[O-])c(C)c(Br)c1C 0.91 nM
O=C(O)c1nc2nc(Cl)c(Cl)nc2[nH]1 0.87 nM
O=C(Nc1ccccc1Oc1ccccc1)c1cnccn1 0.75 nM
CC1CCN(c2ccccc2NC(=O)c2ccc(F)cc2)CC1 0.3 nM
O=C(Nc1ccccc1N1CCCCC1)c1cccc(F)c1 0.33 nM
O=C(Nc1ccccc1N1CCCC1)c1cc2ccccc2o1 0.19 nM
O=C(Nc1ccccc1N1CCCCC1)c1ccc2nccnc2c1 0.08 nM
O=C(Nc1ccccc1N1CCCCC1)c1ccc(F)cc1 0.41 nM
O=C(CNCC1CCCCC1)Nc1ccccc1N1CCCCC1 0.57 nM
O=C(Nc1ccccc1N1CCCCC1)c1cccc([N+](=O)[O-])c1 0.3 nM
CCOC(=O)c1c(N)sc(-c2ccccc2)c1C 0.8 nM
O=C(CO/N=C/c1ccccc1)N1c2ccccc2Oc2ccccc21 0.59 nM
CC1CCN(c2nc3c(c(=O)[nH]c(=O)n3C)n2CC(C)CSc2nnnn2-c2ccccc2)CC1 (stereo unspecified) 0.73 nM
COC(=O)c1cc2occc2n1Cc1cccc(C)c1 0.36 nM
CCc1nc2c(cnn2-c2ccc(Cl)cc2)c(=O)n1-c1ccc(OC)cc1 1.12 nM
COc1ccc(Cl)cc1-n1c(C)ccc1C 0.33 nM
CCCCc1nc(SCCOC)c2c(=O)n(C)c(=O)n(C)c2n1 0.46 nM
CCC(=O)Oc1ccc(C(CC)C(CC)c2ccc(OC(=O)CC)cc2)cc1 (stereo unspecified) 0.53 nM
O=c1c2ccccc2c(=O)n(Cc2ccccc2)n1Cc1ccccc1 0.08 nM
CC(=O)Oc1ccc2ccccc2c1C(NC(=O)Cc1ccccc1)c1ccccc1 (stereo unspecified) 0.32 nM
COc1ccc(CSC2=C(C#N)C(=O)NC3(CCCCC3)S2)cc1 0.76 nM
COc1ccc(C(=O)Nc2ccccc2N2CCCCC2)cc1[N+](=O)[O-] 0.44 nM
O=C(Nc1ccccc1N1CCCCC1)c1ccc(Cl)c([N+](=O)[O-])c1 0.55 nM
Cc1cccc(-n2c(CCc3ccccc3)nnc2SCC(=O)c2ccccc2)c1 0.19 nM
COc1ccccc1C(CC(=O)c1ccccc1)CC(=O)c1ccccc1 0.61 nM
O=c1[nH]c(=S)c2c(n1-c1ccccc1)CCC2 1.62 nM

— PubChem BioAssay AID1421 (Emory University Molecular Libraries Screening Center, 2008)
